These results are taken from PubChem BioAssay (NCI).

Each structure is given as a SMILES string. About 83,000 compounds went through this panel and 20% of them were active in at least one assay; those are over-represented in the sample as a whole.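 The test compound was applied at a single concentration to cells in 96-well plates for 48 hours, and percent growth was recorded.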 A number with no mark means an inactive call. Calls of active or inactive are those of the source.

For this test, the system named is HT29 colon. Nature of the test: NCI-60 one-dose screen, 48 h (100 = growth as untreated, 0 = no growth, -100 = all killed). The following applies: 10 µM unless noted. The method, then:
Growth inhibition of the HT29 human tumor cell line is measured as a screen for anti-cancer activity. Cells are grown in 96 well plates and exposed to the test compound for 48 hours. Compounds are tested at a single concentration, which is 10^-5 M for most compounds. The reported endpoint is percent growth (GI% or GIPRCNT), where numbers from 0 - 100% represent growth inhibition, and numbers from -100% - 0 represent cell death. For example, a value of 40 represents 60% growth inhibition. A value of 0 means no net growth occurred over the course of the experiment. A value of -40 indicates 40% of cells at the beginning of the experiment died by the end of the experiment. A value of -100 means all cells are dead at the end of the experiment.
NCI-60 Human Tumor Cell Lines Screen was performed using the standard one-dose NCI protocol, which is described in more detail at https://dtp.cancer.gov/discovery_development/nci-60/default.htm.
Compounds with GIPRCNT values below 10 were considered active. Activity score was based on GIPRCNT using the following formula: […]
Score is 0 for GIPRCNT values of 100 or above, 50 for GIPRCNT values of 0, and 100 for GIPRCNT values of -100.
With `CCCCCn1cnc2c(=S)nc[nH]c21`, the growth was 114%. On to `O=C(Nc1cccc2[nH]c(C(F)(F)F)nc12)c1ccc(Br)cc1F`, for which the growth is 61.9%. For `COc1cnc2c(c1)C(=O)c1c-2n(CCCN2CCCC2)c(=O)c2cc([N+](=O)[O-])ccc12` the value was -59.4% (active); for `CCOC(=O)C12CCCC1=CC(=O)CC2` (stereo not given), 131%. On to `O=C(CN1CCOCC1)Nc1ccc(Cn2nnc3c2C(=O)c2nnn(Cc4ccc(NC(=O)CN5CCOCC5)cc4)c2C3=O)cc1`, for which the growth was -37.3% (active). Turning to `CCOC(=O)c1c2ncccc2n2c(=O)n(-c3ccc(Cl)cc3)nnc12`, the growth was 108%. The result for `C/C(=C(/c1ccc(O)cc1)c1ccc(OCCN(C)C)cc1)c1ccccc1` reads 22.1%.

`CCCCCCCCCCCCCC(=O)C(C)N` (stereo not given): the growth is 13.8%. The result for `O=C1OC2C(I)C3CC2C1C3c1ccccc1` (stereo not given) reads 98.7%; that for `CCN(CC)c1ccc(CNc2cc(C)nc3ccc(OC)cc23)cc1`, 9.05% (active); that for `COc1cc(-c2cc(-c3nc4ccc(Cl)cc4[nH]3)[nH]n2)cc(OC)c1OC`, 71.7%. Turning to `CC(C)c1c(C(=O)Nc2ccccc2)c(-c2ccccc2)c(-c2ccc(F)cc2)n1CC[C@@H]1CC=CC(=O)O1`, the growth was -35.6% (active). For `CC/C(Cc1ccccc1)=C(/c1ccc(O)cc1)c1ccc(OCCN2CCCC2)cc1` the value was -57% (active). The result for `COc1ccc(-c2cc(C(=O)N=Nc3c(O)[nH]c4ccccc34)no2)cc1` reads 99.5%; that for `C[C@@H]1CCC2=C(CCC[C@]2(C)C(=O)O)[C@@]1(C)CCc1ccoc1`, 86.9%.

As for `CCN(C(=O)CN1CCN(c2cc3c(cc2F)c(=O)c(C(=O)O)cn3C2CC2)CC1)c1nc(-c2ccc(OC)cc2)cs1`, the growth was 7.28% (active). Consider `CCOC(=O)c1ccc2c(c1)nc(/C=C/c1ccc(Cl)cc1)n2-c1cc(C(C)(C)C)[nH]n1`, for which the growth is 57.7%. For `COc1ccc(/C=C2\N=C3Sc4cc(Cl)ccc4C(=O)N3C2=O)cc1` the value was 104%; for `CN1CCN(c2ccc3nc(-c4ccc5nc(-c6ccc(OCCC(C)(C)C)cc6)[nH]c5c4)[nH]c3c2)CC1`, -82.3% (active). The result for `COc1ccc(-n2c(C)nc3c(c(C)nn3-c3ccccc3)c2=O)cc1` reads -15.6% (active).

On to `O=C1C=CC(Nc2ccccc2[N+](=O)[O-])C1Nc1ccccc1[N+](=O)[O-]` (stereo not given), for which the growth is -32.3% (active). The result for `CC(=O)OCC1OC(OC2=C(CC=C(Cl)Cl)C(=O)c3ccccc3C2=O)C(OC(C)=O)C(OC(C)=O)C1OC(C)=O` (stereo not given) reads 90.8%; that for `Cc1cc(=O)oc2cc(Oc3nc(-c4cccs4)cn4c(-c5cccs5)cnc34)ccc12`, 46.6%. For `C=C(CN1CCN(c2cccc(C(F)(F)F)n2)CC1)c1ccc(C(=O)Nc2ccccc2N)cc1` the value was -23.3% (active); for `O=c1c2c3c(sc2n2c(CCl)nnc2n1Cc1ccccc1)CCCC3`, -100% (active). `CN1CCN(Cc2ccc(NC(=O)c3[nH]ncc3Nc3ncnc4c3CCC4)cc2)CC1`: the growth was 9.71% (active).

In the case of `O=C1CCc2c(sc3[nH]c(=S)n(Cc4ccccc4)c(=O)c23)C1`, the growth is 79.6%. Consider `CC(=O)/C(=C/c1cccc(Cl)c1)C(=O)c1ccccc1`, for which the growth was 67.7%. In the case of `COc1ccc(C(=O)/C=C/c2c(Cl)c3c(c(OC)c2Cl)OCC(=O)N3)cc1`, the growth was 7.82% (active).

As to `CCCCN(CC)CCCCCCCCCCN1CCCc2cc(OC)ccc21`, the growth was 19.2%. The result for `COc1ccc(N(Cc2cc(OC)c(OC)c(OC)c2)C2OC(=O)c3ccccc32)cc1` (stereo not given) reads 5.34% (active); that for `C(=N\Nc1nnn(Cc2ccccc2)n1)/c1ccccc1`, 20.1%. The result for `Nc1c(C(=O)Nc2ccccc2Cl)sc2nc3c(cc12)CCCCCC3` reads 9.39% (active).

Regarding `Nc1ccc2c(c1)C(=O)NC2=O`, the growth is 90.7%. For `CN1Cc2c(cc(CN3CCCCC3)n2C)C(c2ccc(Br)cc2)C1` (stereo not given) the value was 49.6%.

Turning to `CCCCCCCCCCCCCCCCCCSC1=CC(=O)C(OC)=C(OC)C1=O`, the growth was 107%. The result for `COc1ccc(-c2csc(NC(=O)CN3CCN(c4cc5c(cc4F)c(=O)c(C(=O)O)cn5C4CC4)CC3)n2)cc1` reads 4.05% (active); that for `CCOC(=O)C(Cc1cc(I)c(O)c(I)c1)NC(=O)c1ccccc1` (stereo not given), 99.9%; that for `NC(N)=Nc1ccc(S(=O)(=O)O)cc1`, 111%. Turning to `O=S(=O)(NCCCNc1cc(-c2cn(-c3ccccc3)nc2-c2ccccc2)ccn1)c1ccc(C(F)(F)F)cc1`, the growth was 20.5%.
